# Test results from ChEMBL document CHEMBL4513141, “CO-ADD screening of NIH (USA) - Clinical Collection” (2021).
# Measured potencies and affinities stand elsewhere.
# Test system: Cryptococcus neoformans
# Details: Concentration 20 uM; ASSAY_TEST Inhibition of Fungal Growth; detection method Resazurin; Absorption (OD600-OD570); plate type 384well; NBS; CORNING #3640
row,SMILES,Inhibition
1,CC(COc1ccccc1)N(CCCl)Cc1ccccc1.Cl (centres undefined) [PHENOXYBENZAMINE HYDROCHLORIDE],-10.83%
2,NS(=O)(=O)c1cc(C2(O)NC(=O)c3ccccc32)ccc1Cl (centres undefined) [CHLORTHALIDONE],-1.27%
3,CC(C)(C)NCC(O)c1cc(O)cc(O)c1.O=S(=O)(O)O (centres undefined),-9.43%
4,Br.Br.CN1CC[C@]2(c3cccc(O)c3)Cc3nc4ccccc4cc3C[C@H]2C1.O,2.37%
5,CC(C)CC(N(C)C)C1(c2ccc(Cl)cc2)CCC1 (centres undefined) [SIBUTRAMINE],1.52%
6,CNC(=O)Oc1ccc2c(c1)[C@]1(C)CCN(C)C1N2C.CNC(=O)Oc1ccc2c(c1)[C@]1(C)CCN(C)C1N2C.O=S(=O)(O)O (some centres undefined),-6.96%
7,C[C@H](CCC(=O)O)[C@H]1CC[C@H]2[C@@H]3C(=O)C[C@@H]4CC(=O)CC[C@]4(C)[C@H]3CC(=O)[C@]12C [DEHYDROCHOLIC ACID],2.23%
8,CN(C)CCC=C1c2ccccc2CCc2ccccc21.Cl [AMITRIPTYLINE HYDROCHLORIDE],-4.46%
9,Cc1nnc2n1-c1ccc(Cl)cc1C(c1ccccc1)=NC2 [ALPRAZOLAM],-4.87%
10,CCC(COC(=O)c1cc(OC)c(OC)c(OC)c1)(c1ccccc1)N(C)C.O=C(O)/C=C\C(=O)O (centres undefined),-7.66%
11,C[N+]1(CCC(C(N)=O)(c2ccccc2)c2ccccc2)CCCCC1.[Br-] [FENPIVERINIUM BROMIDE],-1.41%
12,CCOC(=O)C1(c2ccccc2)CCN(CCC(C#N)(c2ccccc2)c2ccccc2)CC1.Cl [DIPHENOXYLATE HYDROCHLORIDE],-16.2%
13,C[C@]12Cc3c[nH]nc3C[C@@H]1CC[C@@H]1[C@@H]2CC[C@@]2(C)[C@H]1CC[C@]2(C)O [STANOZOLOL],-7.23%
14,Cc1cc(NS(=O)(=O)c2ccc(N)cc2)no1 [SULFAMETHOXAZOLE],2.83%
15,Cl.O=C1c2cccc3c2[C@H](CCC3)CN1[C@@H]1CN2CCC1CC2 [PALONOSETRON HYDROCHLORIDE],-0.6%
16,Br.COc1ccc2c3c1O[C@H]1C[C@@H](O)C=C[C@@]31CCN(C)C2 [GALANTAMINE HYDROBROMIDE],-5.72%
17,Br.COc1ccc2c(c1)[C@]13CCCC[C@@H]1[C@H](C2)N(C)CC3.O [DEXTROMETHORPHAN HYDROBROMIDE],-7.7%

row,SMILES,Inhibition
1,Cl.Oc1ccc2c3c1OC1C(O)CC[C@@]4(O)[C@@H](C2)N(CC2CCC2)CC[C@]314 (some centres undefined),-7.08%
2,CC(=O)OCC[N+](C)(C)C.[Cl-] [ACETYLCHOLINE CHLORIDE],-1.88%
3,C[C@]12CC(C=O)=C(O)C[C@@H]1CC[C@@H]1[C@@H]2CC[C@@]2(C)[C@H]1CC[C@]2(C)O,3.15%
4,Cl.N=C(N)NC(=O)c1nc(Cl)c(N)nc1N.O.O [AMILORIDE HYDROCHLORIDE],-6.3%
5,Cc1c(O)c(=O)ccn1C [DEFERIPRONE],-5.92%
6,CCOC(=O)C1=C(COCCN)NC(C)=C(C(=O)OC)C1c1ccccc1Cl (centres undefined) [AMLODIPINE],-10.38%
7,NCCc1ccccn1,-5.04%
8,C[C@H](CCC(=O)O)[C@H]1CC[C@H]2[C@@H]3[C@@H](O)C[C@@H]4C[C@H](O)CC[C@]4(C)[C@H]3CC[C@]12C [URSODIOL],-2.96%
9,CC(C)c1cccc(C(C)C)c1O [PROPOFOL],-1.51%
10,Fc1ccc([C@@H]2CCNC[C@H]2COc2ccc3c(c2)OCO3)cc1.O=C(O)/C=C\C(=O)O,-6.92%
11,CC(C(=O)O)c1ccc(-c2ccccc2)c(F)c1 (centres undefined) [FLURBIPROFEN],-3.5%
12,CC(=O)OC1C([N+]2(C)CCCCC2)C[C@H]2C3CC[C@H]4C[C@H](OC(C)=O)C([N+]5(C)CCCCC5)CC4(C)[C@H]3CCC12C.[Br-].[Br-] (some centres undefined),-9.01%
13,CC[C@@H]1/C=C/C=C/C[C@H](C)[C@@H](O)[C@](C)(O)C(=O)[C@H](C)[C@@H](O)[C@H](C)C(=O)[C@H](C)[C@@H](O)[C@H](C)/C=C/C(=O)O[C@H]2[C@@H](C)[C@@H](CC1)O[C@@]1(CC[C@@H](C)[C@@H](C[C@H](C)O)O1)[C@@H]2C,-9.53%
14,COC(=O)C1=C(C)NC(C)=C(C(=O)OC)C1c1ccccc1[N+](=O)[O-] [NIFEDIPINE],-4.99%
15,O.O=P1(N(CCCl)CCCl)NCCCO1 (centres undefined) [CYCLOPHOSPHAMIDE],1.2%
16,O=C1Nc2ccc(Cl)cc2C(c2ccccc2Cl)=NC1O (centres undefined) [LORAZEPAM],-2.1%
17,C[C@]12CC[C@H](O)CC1=CC[C@@H]1[C@@H]2CC[C@@]2(C)[C@H]1CC[C@]2(C)O [METHANDRIOL],2.63%
